Our source for the growth values is PubChem BioAssay (NCI).

The panel holds about 83,000 compounds, 20% with a hit somewhere; the sample as a whole holds those more often.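 Treatment: one concentration, 48 hours, 96-well format. Scoring: percent growth, with anything below 10 considered active.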 A number with no mark means an inactive call. Activity calls are given as the source filed them.

Among the test systems are NCI-H23 lung; NCI-H226 lung; NCI-H322M lung; HOP-62 NSCLC; NCI-H460 lung; HOP-92 NSCLC; NCI-H522 lung; A549/ATCC NSCLC; 786-0 renal; COLO 205 colon; DU-145 prostate; MALME-3M melanoma; MDA-MB-231 breast; RXF 393 renal; SF-268 CNS; SF-295 CNS; SF-539 CNS; UACC-257 melanoma; M14 melanoma; K-562 leukemia.
Common to all, as to test: NCI-60 one-dose screen, 48 h (100 = growth as untreated, 0 = no growth, -100 = all killed)
What all share (conditions): 10 µM unless noted

Consider `CCC(=O)c1ccc(O)c(OC)c1`, for which the growth is 96.1% in the assay on NCI-H23 lung; 72.4% in the assay with NCI-H226 lung; 106% in the assay on NCI-H322M lung; 104% in the assay on HOP-62 NSCLC; 104% in the assay with NCI-H460 lung; 82.6% in the assay with HOP-92 NSCLC. The growth in the assay with NCI-H522 lung is 88.2%; in the assay with A549/ATCC NSCLC, 86.5%; in the assay with 786-0 renal, 4.29% (active); with COLO 205 colon, 120%; in the assay with DU-145 prostate it was 113%; with MALME-3M melanoma, 104%. In addition, the growth in the assay on MDA-MB-231 breast is 92%; with RXF 393 renal, 111%; with SF-268 CNS it was 104%; in the assay on SF-295 CNS, 105%; in the assay with SF-539 CNS it was 111%; with UACC-257 melanoma, 85.7%. In the assay on M14 melanoma, the growth is 101%.

In the case of `O=C(Nc1sc2c(c1C(=O)O)CCCC2)c1cccc(C(F)(F)F)c1`, the growth is 90.1% in the assay with NCI-H23 lung; 103% in the assay with NCI-H226 lung; 95% with NCI-H322M lung; 104% with HOP-62 NSCLC; 78.5% in the assay with NCI-H460 lung; 79.2% with HOP-92 NSCLC. In addition, the growth is 78.7% in the assay with NCI-H522 lung; 85.3% in the assay with A549/ATCC NSCLC; 94% with 786-0 renal; 113% with COLO 205 colon; 94.2% in the assay with DU-145 prostate; 99.9% in the assay on MALME-3M melanoma. The growth is 94% in the assay with MDA-MB-231 breast; 94.9% with SF-268 CNS; 85.1% with SF-295 CNS; 93.4% in the assay on SF-539 CNS; 80.7% in the assay on UACC-257 melanoma; 98.8% with M14 melanoma.

For `Nc1nc(SN=Nc2ccc(S(N)(=O)=O)cc2)c2[nH]cnc2n1`, the growth in the assay with NCI-H23 lung was 8.88% (active); in the assay on NCI-H226 lung, 37.3%; with NCI-H322M lung it was 56.4%; in the assay with HOP-62 NSCLC, 19.8%; with NCI-H460 lung, 4.68% (active); in the assay with HOP-92 NSCLC, -6.95% (active). Besides, the growth is -9.91% (active) in the assay on NCI-H522 lung; 24.1% in the assay with A549/ATCC NSCLC; 15.7% in the assay on 786-0 renal; -30.6% (active) in the assay on COLO 205 colon; 15% in the assay on DU-145 prostate; 24.6% in the assay with MALME-3M melanoma. Also, the growth in the assay on MDA-MB-231 breast was 16.9%; in the assay on RXF 393 renal it was -6.34% (active); in the assay with SF-268 CNS, 19.8%; in the assay with SF-295 CNS, 12.6%; in the assay with SF-539 CNS, 14.9%; in the assay with UACC-257 melanoma, 8.28% (active). The growth with M14 melanoma was 11.1%.

Regarding `Cc1ccc(C(c2c(O)c3cc(Br)ccc3[nH]c2=O)c2c(O)c3cc(Br)ccc3[nH]c2=O)cc1`, the growth was 86.7% in the assay on NCI-H23 lung; 74% with NCI-H226 lung; 96.7% in the assay with NCI-H322M lung; 77% in the assay on HOP-62 NSCLC; 89.5% in the assay on NCI-H460 lung; 74.1% with HOP-92 NSCLC. Also, the growth was 77.8% in the assay with NCI-H522 lung; 89.5% with A549/ATCC NSCLC; 92.6% with 786-0 renal; 111% with COLO 205 colon; 102% in the assay on DU-145 prostate; 91% with MALME-3M melanoma. Besides, the growth in the assay on MDA-MB-231 breast is 70.5%; with SF-268 CNS, 87.1%; in the assay on SF-295 CNS, 75.6%; in the assay with SF-539 CNS, 91.2%; with UACC-257 melanoma it was 98.3%; in the assay with M14 melanoma, 93.3%.

For the compound `CC(C)Cc1ccc(C(C)C(=O)NCc2ccc(Cn3c(=O)sn(-c4ccc(Cl)cc4)c3=O)cc2)cc1` (configuration not stated), the growth was 85.6% in the assay on NCI-H23 lung; 82.6% in the assay with NCI-H226 lung; 90.2% in the assay on NCI-H322M lung; 85.7% with HOP-62 NSCLC; 61.1% in the assay on NCI-H460 lung; 75.7% in the assay on HOP-92 NSCLC. Further, the growth in the assay with NCI-H522 lung is 91.9%; in the assay with A549/ATCC NSCLC it was 75.4%; in the assay with 786-0 renal, 85.3%; in the assay on COLO 205 colon it was 74%; with DU-145 prostate, 84.4%; in the assay with MALME-3M melanoma it was 79.2%. In addition, the growth was 66.1% in the assay on MDA-MB-231 breast; 79.9% with SF-268 CNS; 80.9% with SF-295 CNS; 63% in the assay with SF-539 CNS; 81.1% in the assay on UACC-257 melanoma; 84.7% in the assay with M14 melanoma.

Consider `COc1ccc2c(c1)c(CC(=O)NCCOCCOCC(=O)Nc1ccc(OC)c(C(N)=O)c1O)c(C)n2C(=O)c1ccc(Cl)cc1`, for which the growth in the assay on NCI-H23 lung is 90.1%; in the assay with NCI-H226 lung it was 91.5%; with NCI-H322M lung, 92.7%; in the assay on HOP-62 NSCLC it was 88.8%; in the assay on NCI-H460 lung, 101%; in the assay on HOP-92 NSCLC, 91.3%. The growth is 81.3% with NCI-H522 lung; 85.7% in the assay with A549/ATCC NSCLC; 73.8% in the assay on 786-0 renal; 107% in the assay on DU-145 prostate; 91.5% in the assay on K-562 leukemia; 118% with MALME-3M melanoma. Also, the growth in the assay on MDA-MB-231 breast is 92%; in the assay with RXF 393 renal it was 92.9%; in the assay with SF-268 CNS, 88.9%; in the assay with SF-295 CNS it was 93.8%; in the assay with SF-539 CNS, 99.9%; in the assay with UACC-257 melanoma it was 113%. Further, the growth with M14 melanoma was 98.3%.

For the compound `Nc1c(Cl)cc([N+](=O)[O-])cc1Br`, the growth is 93% with NCI-H23 lung; 93.7% with NCI-H226 lung; 103% in the assay on NCI-H322M lung; 109% in the assay on HOP-62 NSCLC; 114% with NCI-H460 lung; 74.8% in the assay with HOP-92 NSCLC. Further, the growth in the assay with NCI-H522 lung was 88.1%; in the assay with A549/ATCC NSCLC it was 99.6%; with 786-0 renal, 87.8%; with DU-145 prostate, 105%; with K-562 leukemia it was 99.1%; with MALME-3M melanoma it was 107%. Further, the growth in the assay on MDA-MB-231 breast was 101%; in the assay on RXF 393 renal, 98.2%; with SF-268 CNS, 97.1%; in the assay with SF-295 CNS, 74%; in the assay on SF-539 CNS it was 114%; with UACC-257 melanoma, 91.3%.

Turning to `COc1cc2nc(-c3ccc(C#N)cc3)[nH]c(=O)c2cc1OC`, the growth with NCI-H23 lung is 104%; with NCI-H226 lung, 91.4%; with NCI-H322M lung, 211%; in the assay with HOP-62 NSCLC, 92.8%; in the assay with NCI-H460 lung, 105%; in the assay with HOP-92 NSCLC it was 127%. Further, the growth in the assay on NCI-H522 lung is 104%; with A549/ATCC NSCLC, 15.5%; in the assay on 786-0 renal it was 61.3%; in the assay on COLO 205 colon, 132%; in the assay with DU-145 prostate, 105%; in the assay with MALME-3M melanoma, 263%. Moreover, the growth was 94% with MDA-MB-231 breast; 100% in the assay on SF-268 CNS; 95.9% in the assay with SF-295 CNS; 101% with SF-539 CNS; -1.56% (active) with UACC-257 melanoma; 87.7% in the assay with M14 melanoma.
